Bioassay records deposited in PubChem by National Center for Advancing Translational Sciences (NCATS).
MCF10A rereplic = DNA re-replication induction in MCF 10a cells | 2.9% of 350,000 active | AID 624296 | Potency, µM (top dose mostly 46.1 µM), most hits filed as activators | MCF 10A DNA re-replication, Hoechst nuclear intensity, 48 h; note: nearly all actives have a fitted effect of over 50% in size
ASM inhibitor = inhibitors of human secretory acid sphingomyelinase. placental ASM, HMU-PC fluorogenic substrate, 60 min. Potency, µM (top dose mostly 57.5 µM), most hits filed as inhibitors. P17405. 0.006% of 340,000 active
Target sequence (P17405 47-631 limits assumed): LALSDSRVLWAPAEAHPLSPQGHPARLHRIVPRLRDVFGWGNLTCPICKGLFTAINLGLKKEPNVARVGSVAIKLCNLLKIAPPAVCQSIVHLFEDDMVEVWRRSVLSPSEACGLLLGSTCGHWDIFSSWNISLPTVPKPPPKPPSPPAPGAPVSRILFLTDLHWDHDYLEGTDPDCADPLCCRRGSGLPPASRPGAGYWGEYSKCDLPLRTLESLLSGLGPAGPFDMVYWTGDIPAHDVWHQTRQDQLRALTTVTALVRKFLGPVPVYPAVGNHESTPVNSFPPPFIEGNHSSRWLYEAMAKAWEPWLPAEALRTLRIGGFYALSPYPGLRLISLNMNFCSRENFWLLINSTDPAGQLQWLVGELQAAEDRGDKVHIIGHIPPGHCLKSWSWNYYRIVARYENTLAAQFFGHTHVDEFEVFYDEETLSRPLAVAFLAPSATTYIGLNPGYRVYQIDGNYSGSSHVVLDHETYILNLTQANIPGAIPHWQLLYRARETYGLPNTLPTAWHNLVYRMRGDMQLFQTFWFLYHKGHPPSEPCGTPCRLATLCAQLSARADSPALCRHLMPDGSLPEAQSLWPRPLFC
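Human placenta-derived ASM enzyme was preincubated with compound for 10 minutes at room temperature, then given fluorogenic substrate HMU-PC0 (9 uM final) for 60 minutes at 37 °C; a pH 10 stop preceded fluorescence reading at Ex 386/Em 447 nm.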
Giardia kill = kills Giardia lamblia | activity change, % at 7.66 µM, hits read low | Giardia lamblia trophozoite viability | 0.15% of 340,000 active; in the data active = activity change below about -80%; inconclusive = between about -30% and that limit;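 note: parasites exposed to compound for two days anaerobically before the ATP read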
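Luminescent ATP signal served as the viability read-out, measured 15-30 min after adding ATP detection reagent to trophozoites that had been incubated with compounds for 48 hrs at 37 deg C anaerobically at 100 cells/well.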
SW480 rerep = inducers of DNA re-replication in SW480 colon cancer cells | SW480 DNA re-replication, Hoechst DNA content imaging, 48 h | AID 624297 | Potency, µM (highest dose often 46.1 µM), hits mostly activators | 1.8% of 340,000 active; note: nearly all actives have a fitted effect of over 55% in size
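Image-based read-out: total Hoechst fluorescence of nuclei (405 nm excitation, 500-530 nm emission), with hits raising the fraction of high-intensity nuclei. SW480 colon cells incubated 48 hr with compounds at 37 C.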
KB-3-1 cytotox = kills parental KB-3-1 adenocarcinoma cells; KB-3-1 viability, CellTiter-Glo ATP luminescence, 72 h; 1.4% of 400,000 active; Potency, µM (series often up to 46.1 µM), hits mostly cytotoxic; note: nearly all actives have a fitted effect of over 60% in size
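Viability of parental KB-3-1 cells, measured by CellTiter-Glo luminescence, followed a 72 h incubation at 37 °C with pinned compounds in phenol-red-free DMEM containing 10% FBS.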
KB-V1 cytotox = KB-V1 MDR subline cytotoxicity. 3.4% of 400,000 active. Potency, µM (series often up to 46.1 µM), most hits filed as cytotoxic. KB-V1 MDR cells viability, CellTiter-Glo, 72 h; note: nearly all actives have a fitted effect of over 60% in size
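Potencies derive from concentration-effect curves fitted to normalized luminescence (CellTiter-Glo) of KB-V1 cells treated for 72 h at 37 degrees C in phenol-red-free DMEM containing 10% FBS.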
Numbers stand for hits; [ ] = dose if it differs, or a comment. Only some compounds are listed: those with a hit (about 6.9% of all), similar ones and a draw of the others. Unless noted, calls come from the whole dose curve; as a rule, active = well fitted curve in the direction sought with a large enough effect; inconclusive = small, poorly fitted or top-dose-only effect, or another doubt; inactive = no such curve, though single readings can be large; an effect the other way counts as inactive or inconclusive.

What do the screens show for `N#C/C(=C(/O)COc1ccc(Cl)cc1)c1nc2ccccc2s1`?
MCF10A rereplic: 16µM; ASM inhibitor: inactive; Giardia kill: inactive; SW480 rerep: inactive; KB-3-1 cytotox: inconclusive; KB-V1 cytotox: 13µM

Results for CC1CCCC(C)N1C(=O)c1cc2ncc(CCCl)cn2n1 (centres undefined) ?
MCF10A rereplic: inactive; ASM inhibitor: inactive; Giardia kill: inactive; SW480 rerep: inactive; KB-3-1 cytotox: inactive; KB-V1 cytotox: 21µM

How did COc1ccccc1N1CCN(CC(=O)Nc2ccc3c(c2)OCCO3)CC1 do in these assays?
MCF10A rereplic: inactive; ASM inhibitor: inactive; Giardia kill: inactive; SW480 rerep: inactive; KB-3-1 cytotox: inactive; KB-V1 cytotox: inactive

Results for N#Cc1nc(-c2ccco2)oc1N1CCN(c2ccccc2)CC1 ?
MCF10A rereplic: inactive; ASM inhibitor: inactive; Giardia kill: inactive; SW480 rerep: inactive; KB-3-1 cytotox: inactive; KB-V1 cytotox: inactive

What do the screens show for `CCC(=O)NC(c1ccco1)c1cc(Cl)c2cccnc2c1O` (centres undefined)?
MCF10A rereplic: inconclusive; ASM inhibitor: inactive; Giardia kill: inactive; SW480 rerep: 2.6µM; KB-3-1 cytotox: inconclusive; KB-V1 cytotox: inconclusive

How did Cc1nc2ccccc2c2nc(NC(=O)Cc3ccccc3)nn12 do in these assays?
MCF10A rereplic: inactive; ASM inhibitor: inactive; Giardia kill: inactive; SW480 rerep: inactive; KB-3-1 cytotox: inconclusive; KB-V1 cytotox: 18.4µM

How did CCN(CC)CCCNc1nc2cc(OC)c(OC)cc2c2nc(-c3ccccc3)nn12 do in these assays?
MCF10A rereplic: inconclusive; ASM inhibitor: inactive; Giardia kill: inactive; SW480 rerep: inconclusive; KB-3-1 cytotox: 23µM; KB-V1 cytotox: 16µM

What do the screens show for `CCOCCc1nn2c(=O)cc(COC(=O)c3ccccc3OC)nc2s1`?
KB-3-1 cytotox: inactive; KB-V1 cytotox: inactive

What do the screens show for `CCOc1ccc2c(c1)C(=O)C(=O)N2CC1COc2ccccc2O1` (centres undefined)?
MCF10A rereplic: inconclusive; ASM inhibitor: inactive; Giardia kill: inactive; SW480 rerep: 8.2µM; KB-3-1 cytotox: 13µM; KB-V1 cytotox: inactive

What do the screens show for `Cc1ccc(C(=O)/C=C/c2ccc3c(c2)OCCO3)c(O)c1`?
MCF10A rereplic: inconclusive; ASM inhibitor: inactive; Giardia kill: inactive; SW480 rerep: inactive; KB-3-1 cytotox: inactive; KB-V1 cytotox: inactive

What do the screens show for `Cc1ccc2nc(-c3ccc(NC(=S)NCC(C)(C)CN(C)C)cc3)sc2c1`?
MCF10A rereplic: 18.4µM; ASM inhibitor: inactive; Giardia kill: inactive; SW480 rerep: inconclusive; KB-3-1 cytotox: inactive; KB-V1 cytotox: inconclusive

Results for COc1ccc(-c2cnc(C)o2)cc1S(=O)(=O)Nc1ccc(NC(C)=O)cc1 ?
KB-3-1 cytotox: inactive; KB-V1 cytotox: inactive

Results for CCOC(=O)C1CCCN(c2nc(C)nc3c2oc2ccccc23)C1 (centres undefined) ?
MCF10A rereplic: inactive; ASM inhibitor: inactive; Giardia kill: inactive; SW480 rerep: inactive; KB-3-1 cytotox: inactive; KB-V1 cytotox: 8.2µM

Results for CC(=O)Oc1ccc(-c2csc(Nc3ccc(S(N)(=O)=O)cc3)n2)cc1 ?
MCF10A rereplic: inactive; ASM inhibitor: inactive; Giardia kill: inactive; SW480 rerep: inactive[1.84 µM]; KB-3-1 cytotox: inactive; KB-V1 cytotox: inactive

Results for CCCSc1nnc(NC(=O)Nc2ccc(F)cc2)s1 ?
MCF10A rereplic: inconclusive; ASM inhibitor: inactive; Giardia kill: inactive; SW480 rerep: inactive; KB-3-1 cytotox: 26µM; KB-V1 cytotox: inconclusive

What do the screens show for `N#Cc1c(N)n(C2CCCCC2)c2nc3ccccc3nc12`?
MCF10A rereplic: 1.03µM; ASM inhibitor: inactive; Giardia kill: inactive; SW480 rerep: 8.2µM; KB-3-1 cytotox: inconclusive; KB-V1 cytotox: inconclusive

Results for COc1ccc(N2CCN(c3oc(-c4ccco4)nc3C#N)CC2)cc1 ?
MCF10A rereplic: inactive; ASM inhibitor: inactive; Giardia kill: inactive; SW480 rerep: inactive; KB-3-1 cytotox: inconclusive; KB-V1 cytotox: 15µM

What do the screens show for `COc1ccc(C(=O)N/N=C/c2ccc(OC)c(OS(=O)(=O)c3ccccc3)c2)cc1`?
MCF10A rereplic: inactive; ASM inhibitor: inactive; Giardia kill: inactive; SW480 rerep: inactive; KB-3-1 cytotox: inactive; KB-V1 cytotox: inconclusive

Results for O=C(CCCn1c(=S)[nH]c2cc3c(cc2c1=O)OCO3)N1CCN(c2ccccc2)CC1 ?
MCF10A rereplic: inactive; ASM inhibitor: inactive; Giardia kill: inactive; SW480 rerep: inactive; KB-3-1 cytotox: inactive; KB-V1 cytotox: inactive

How did CCOC(=O)c1c(C)[nH]c(-c2csc(N)n2)c1C do in these assays?
MCF10A rereplic: 16µM; ASM inhibitor: inactive; Giardia kill: inactive; SW480 rerep: inconclusive; KB-3-1 cytotox: inconclusive; KB-V1 cytotox: inactive

What do the screens show for `CN(CC1COc2ccccc2O1)C(=S)Nc1ccccc1F` (centres undefined)?
MCF10A rereplic: inactive; ASM inhibitor: inactive; Giardia kill: inactive; SW480 rerep: inactive; KB-3-1 cytotox: inactive; KB-V1 cytotox: inactive

What do the screens show for `CCCN1CCN(C(=O)c2ccc(Sc3ccc(C)cc3)c(NC(C)=O)c2)CC1`?
MCF10A rereplic: inactive; ASM inhibitor: inactive; Giardia kill: inactive; SW480 rerep: inactive; KB-3-1 cytotox: inactive; KB-V1 cytotox: inactive

How did O=C(c1cccs1)N1N=C(c2ccc(O)cc2)CC1c1ccccc1 (centres undefined) do in these assays?
MCF10A rereplic: inconclusive; ASM inhibitor: inactive; Giardia kill: inactive; SW480 rerep: inactive; KB-3-1 cytotox: inactive; KB-V1 cytotox: inactive

What do the screens show for `COc1ccc(-c2nc(NCCCN(C)C)c3ccccc3n2)cc1`?
MCF10A rereplic: inactive; ASM inhibitor: inactive; Giardia kill: -99; SW480 rerep: inactive; KB-3-1 cytotox: inactive; KB-V1 cytotox: inactive

Results for COc1ccc(-c2nnc(SCc3nnc(-c4cccs4)o3)n2CC2CCCO2)cc1 (centres undefined) ?
MCF10A rereplic: inactive; ASM inhibitor: inactive; Giardia kill: inactive; SW480 rerep: inactive; KB-3-1 cytotox: inactive; KB-V1 cytotox: 4.61µM

How did CCOc1ccc2nc(N3C(=O)C(O)=C(C(=O)c4ccco4)C3c3ccco3)sc2c1 (centres undefined) do in these assays?
MCF10A rereplic: inactive; ASM inhibitor: inactive; Giardia kill: inactive; SW480 rerep: inactive; KB-3-1 cytotox: inactive; KB-V1 cytotox: inconclusive

How did O=C(c1c(O)c2ccccc2oc1=O)C1CCCCC1 do in these assays?
MCF10A rereplic: inconclusive; ASM inhibitor: inactive; Giardia kill: inactive; SW480 rerep: inactive; KB-3-1 cytotox: inconclusive; KB-V1 cytotox: 15µM

What do the screens show for `CSc1cccc(-n2cc(-c3ccc4c(c3)OCO4)[nH]c2=O)c1`?
MCF10A rereplic: 20.6µM; ASM inhibitor: inactive; Giardia kill: inactive; SW480 rerep: 20.6µM; KB-3-1 cytotox: 4.11µM; KB-V1 cytotox: 7.31µM

Results for CCOC(=O)c1cc(OC(=O)c2cc(OC)cc(OC)c2)n(-c2ccccc2)n1 ?
KB-3-1 cytotox: inactive; KB-V1 cytotox: inactive

What do the screens show for `CCOc1ccccc1NC(=O)N1CCN(Cc2nc3ccc(C)cc3o2)CC1`?
KB-3-1 cytotox: inactive; KB-V1 cytotox: inactive

How did N#Cc1cc2c(nc1SCC(=O)Nc1sc3c(c1C#N)CCC3)CCCCCC2 do in these assays?
MCF10A rereplic: 3.3µM; ASM inhibitor: inactive; Giardia kill: inactive; SW480 rerep: inconclusive; KB-3-1 cytotox: inactive; KB-V1 cytotox: inactive
